The text below walks through data of ChEMBL document CHEMBL1157539, “Thousands of chemical starting points for antimalarial lead identification” (Nature, 2010).

Holding throughout (type): functional
Assay [1] concerns Plasmodium falciparum. Put plainly: GSK_TCMDC: Inhibition of Plasmodium falciparum 3D7 in whole red blood cells, using parasite LDH activity as an index of growth. Test compounds present at 2uM.
Assay [2] has as its system Plasmodium falciparum. Put plainly: GSK_TCMDC: Inhibition of Plasmodium falciparum Dd2 in whole red blood cells, using parasite LDH activity as an index of growth. Test compounds present at 2uM.
Assay [3] deals with HepG2. Put plainly: GSK_TCMDC: Percent inhibition of human HepG2 cell line. Test compounds present at 10uM.

Regarding `O=C(Nc1ccc(-c2cccc(-c3nc4ccccc4[nH]3)c2)cc1)c1cnn2cccnc12`, the results for the Inhibition in assay [1], in assay [2] and in assay [3] were 99%, 36% and 64%, respectively.

As for `COc1cc(Cc2cnc(N)nc2N)cc(OCCCCCC(N)=O)c1OC`, the Inhibition in assay [1] is given as 90%; in assay [2], 0%; in assay [3], 0%.

As for `CC(C)[C@@H](C(=O)NCc1cccc(C(F)(F)F)c1)N1C(=O)CCC1C(=O)Nc1ccc([N+](=O)[O-])cc1` (stereo not given in full), the Inhibition was 94% in assay [1], 2% in assay [2] and 0% in assay [3].

In the case of `COc1cc(C(=O)N2COCC(CCCN3CCC(N4CCCC4)CC3)(c3ccc(Cl)c(Cl)c3)C2)cc(OC)c1OC` (stereo not given), the Inhibition in assay [1] was 95%; in assay [2], 70%; in assay [3], 5%.

Take `COc1ccc2[nH]cc(C3CCN(CCC4CCN(C(=O)/C=C/c5ccc(Cl)c(Cl)c5)CC4)CC3)c2c1`: the Inhibition was 100% in assay [1], 56% in assay [2] and 52% in assay [3].

As for `CCCNCc1ccc(-c2ccc(CN(CCOC)C(=O)c3ccccc3)cc2)nc1.O=C(O)C(F)(F)F`, the values for the Inhibition in assay [1], in assay [2] and in assay [3] were 94%, 25% and 16%, respectively.

With `Oc1ccccc1CNC1CCCCC1NCc1ccccc1O` (stereo not given), the figures for the Inhibition in assay [1], in assay [2] and in assay [3] were 96%, 66% and 53%, respectively.

Turning to `Cc1cc(N[C@@H](Cc2ccccc2)C(=O)NCCc2ccccc2)nc(NCCc2ccc(F)cc2)n1.O=C(O)C(F)(F)F`, the results for the Inhibition in assay [1], in assay [2] and in assay [3] were 99%, 89% and 9%, respectively.

Consider `Cc1cc(NCCCCCCNc2cc(C)nc3c(C)cccc23)c2cccc(C)c2n1.Cl`, for which the Inhibition in assay [1] was 100%; in assay [2] it was 9%; in assay [3], 23%.

Regarding `CN(C)Cc1cccc(-c2ccc3ccnc(N)c3c2)c1`, the Inhibition in assay [1] was 99%; in assay [2] it was 74%; in assay [3], 21%.

`O=C(/C=C/c1ccc(Cl)c(Cl)c1)NCCCCCN1CCC(NC(=O)Nc2cc(Cl)cc(Cl)c2)CC1`: the figures for the Inhibition in assay [1], in assay [2] and in assay [3] were 94%, 5% and 98%, respectively.

With `O=C(CN1CCCCC1)Nc1ccc(Nc2nccc(NCC(O)c3ccccc3)n2)cc1` (stereo not given), the values for the Inhibition in assay [1], in assay [2] and in assay [3] were 100%, 95% and 62%, respectively.

Regarding `Nc1cccc(CNCc2cccc(-c3ccc(-c4nc5ccccc5[nH]4)s3)c2)c1.O=C(O)C(F)(F)F`, the Inhibition is 100% in assay [1], 90% in assay [2] and 8% in assay [3].

For the molecule `O=C(/C=C/c1ccc(Cl)c(Cl)c1)NCCCCCN1CCC(NC(=O)c2ccc(F)cc2)CC1`, the Inhibition was determined as 100% in assay [1], 13% in assay [2] and 14% in assay [3].

Consider `Nc1ccc2[nH]cc(C3CCN(CC4CCC(NC(=O)/C=C/c5ccc(Cl)c(Cl)c5)CC4)CC3)c2n1` (stereo not given), for which the Inhibition in assay [1] is given as 100%; in assay [2], 93%; in assay [3] it was 18%.

For the molecule `CC(C)NCc1cccc(-c2cccc(NC(=O)c3ccc(C#N)cc3)c2)c1.O=C(O)C(F)(F)F`, the Inhibition in assay [1] is 97%; in assay [2], 20%; in assay [3], 18%.

Consider `CC(C)(C)c1cc(C(=O)N2CCC(c3ccccn3)CC2)n(Cc2ccccc2)n1`, for which the Inhibition in assay [1] amounted to 96%; in assay [2], 90%; in assay [3] it was 3%.

As to `CC(C)Cc1nc(N2CCOCC2)c2nnn(Cc3ccccc3)c2n1`, the values for the Inhibition in assay [1], in assay [2] and in assay [3] were 98%, 76% and 7%, respectively.

`O=C(NCc1cccc(C(F)(F)F)c1)C1CCCN(C(=O)c2ccc(O)c(-c3ccc(Cl)c(Cl)c3)c2)C1` (stereo not given): the figures for the Inhibition in assay [1], in assay [2] and in assay [3] were 94%, 32% and 1%, respectively.

With `Cc1cc(NCCC(=O)Nc2ccccc2)nc(NCCc2cccs2)n1.O=C(O)C(F)(F)F`, the values for the Inhibition in assay [1], in assay [2] and in assay [3] were 99%, 20% and 26%, respectively.

On to `CC(C)Nc1cc(C(=O)N[C@@H](Cc2ccccc2)[C@H](O)CNC2CCOCC2)c(F)c(N2CCCCS2(=O)=O)c1.O=CO`, for which the results for the Inhibition in assay [1], in assay [2] and in assay [3] were 98%, 98% and 2%, respectively.

Consider `O=C(Nc1ccc(C(F)(F)F)cc1)c1ccc(S(=O)(=O)NCC2CCCN(CC3CCCCC3)C2)cc1.O=C(O)C(F)(F)F` (stereo not given), for which the Inhibition in assay [1] turned out to be 93%; in assay [2], 0%; in assay [3], 44%.

On to `CNC(=O)c1cnc(Nc2ccc(N3CCN(C)CC3)cc2)nc1Nc1cccc([N+](=O)[O-])c1.O=C(O)C(F)(F)F`, for which the values for the Inhibition in assay [1], in assay [2] and in assay [3] were 100%, 100% and 31%, respectively.

For the molecule `COc1ccc(Nc2ncc3c(-c4cccc(NC(=O)Cc5ccc(O)cc5)c4)c[nH]c3n2)cc1OC`, the Inhibition stood at 100% in assay [1], 99% in assay [2] and 48% in assay [3].

Turning to `COc1cccc(CNC[C@@H](O)[C@H](Cc2ccccc2)NC(=O)c2cc3c4c(c2)c(C(C)C)cn4CCS(=O)(=O)N3C)c1.O=CO`, the Inhibition in assay [1] was 98%; in assay [2] it was 98%; in assay [3], 21%.

As to `NC(=O)NC(=O)C=Cc1ccco1`, the Inhibition in assay [1] stood at 97%; in assay [2], 0%; in assay [3], 32%.

Turning to `Cc1nc(N)nc(N)c1-c1ccc(Cl)c(Cl)c1` [METOPRINE], the Inhibition in assay [1] was determined as 95%; in assay [2], 0%; in assay [3], 66%.

For `CC(CN1CCN(C)CC1)C(=O)Nc1cccc(-c2ccc(-c3nc4ccccc4[nH]3)cc2)c1` (stereo not given), the values for the Inhibition in assay [1], in assay [2] and in assay [3] were 95%, 38% and 2%, respectively.

Take `CCCN(Cc1nnc(-c2cccs2)o1)C(=O)CSc1nnnn1-c1ccc(C)c(C)c1`: the Inhibition came out at 96% in assay [1], 80% in assay [2] and 0% in assay [3].

For the molecule `COc1ccccc1/C=C/C(=O)N(C)C1CCN(CCCCCNC(=O)/C=C/c2ccc(Cl)c(Cl)c2)CC1`, the Inhibition in assay [1] is reported as 83%; in assay [2], 63%; in assay [3], 71%.

Usually Inhibition stands for the share of the control response that was lost under treatment. Low readings indicate a weak effect, high ones a strong effect.
